Inconclusive results are not listed. Calls of active or inactive are those of the source. How the source made its calls, unless noted: active means hit-call score of the fitted dose curve at least 0.9, where 1 is the maximum; inactive means score below 0.9.
Key:
[1] = CCTE_Shafer_MEA_acute_per_burst_spike_number_mean: CCTE's Neural Acute Assay for Average Number of Spikes Per Burst, Shafer Lab (AID 2284015);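 further: hits are decreases in mean spikes per burst versus baseline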
Method in brief: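 We recorded spontaneous network firing of rat cortical neurons for 40 min before and 40 min during exposure to compound at 0.03-40 uM, at 37 C. Spikes were detected adaptively at 8x rms noise, and the change in average spikes per burst was fitted against DMSO.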

[2] = CCTE_Shafer_MEA_acute_interburst_interval_mean: CCTE's Neural Acute Assay for Mean Interburst Interval, Shafer Lab (AID 2284016);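 further: percent change of mean interburst interval versus each well's own pre-dose baseline; curves fitted for decrease in interburst interval relative to DMSO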
Method in brief: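 MEA recording of spontaneous network bursting in primary rat cortical cultures; mean interburst interval was compared before and after a 40-min compound exposure (0.03-40 uM) and expressed as percent change, relative to DMSO.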

[3] = CCTE_Shafer_MEA_acute_burst_percentage_mean: CCTE's Neural Acute Assay for Percentage of Spikes in a Burst, Shafer Lab (AID 2284017);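 on AC50: curve fitted for loss of signal so potency reflects decreased burst percentage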
Method in brief: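 Compounds were tested at 0.03-40 uM on primary rat cortical neuron networks grown over microelectrodes, with at least three wells per compound. Spontaneous firing was recorded for 40 min before and 40 min after dosing, and the change in burst percentage was computed per well.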

[4] = CCTE_Shafer_MEA_acute_burst_percentage_std: CCTE's Neural Acute Assay for Standard Deviation of Burst Percentage, Shafer Lab (AID 2284018);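 further: fitted in the negative direction so actives lower burst percentage SD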
Method in brief: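 Rat primary cortical neurons on 48-well MEAs, DIV 13 or 15, 37 C. 40-min baseline then 40-min recording with compound (0.03-40 uM); well-level SD of per-electrode burst spike percentage, expressed as percent change from baseline.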

[5] = CCTE_Shafer_MEA_acute_per_network_burst_spike_number_mean: CCTE's Neural Acute Assay for Average Number of Spikes in a Network Burst, Shafer Lab (AID 2284019);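 on AC50: curve fitted for loss of signal so actives reduce spikes per network burst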
Method in brief: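 Rat cortical cultures, DIV 13/15; spike threshold 8x rms noise, 300-5000 Hz band-pass, 12.5 kHz sampling; wells need >/= 10 active electrodes. Compound 0.03-40 uM, 40 min, 37 C; % change vs own baseline, DMSO negative control.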

[6] = CCTE_Shafer_MEA_acute_per_network_burst_spike_number_std: CCTE's Neural Acute Assay for Standard Deviation of Number of Spikes in a Network Burst, Shafer Lab (AID 2284020);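 further: fitted for decrease in spike-number SD versus DMSO so actives lower it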
Method in brief: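 Rat cortical cultures, DIV 13/15, 37 C; 20-min stabilisation, 40-min baseline, compound 0.03-40 uM, 40-min re-record. Spikes detected at 8x rms noise (300-5000 Hz band-pass). Readout: % change from baseline in per-burst spike-number SD.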

[7] = CCTE_Shafer_MEA_acute_per_network_burst_electrodes_number_mean: CCTE's Neural Acute Assay for Mean Number of Electrodes in a Network Burst, Shafer Lab (AID 2284021);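 further: curves fitted for decreases only so hits reduce electrodes per burst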
Method in brief: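 Readout: % change in mean electrodes active per network burst, post- vs pre-treatment, each well. Spikes detected at 8x rms noise after 300-5000 Hz band-pass; rat cortical cultures, DIV 13/15, compounds 0.03-40 uM, DMSO baseline.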

[8] = CCTE_Shafer_MEA_acute_network_burst_percentage: CCTE's Neural Acute Assay for Percentage of Network Bursts, Shafer Lab (AID 2284022);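 further: curves fitted for loss so actives lower network burst percentage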
Method in brief: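 Rat cortical cultures, DIV 13/15; 20 min equilibration, 40 min baseline, compound 0.03-40 uM, 40 min recording, 37 C. Spikes: 300-5000 Hz band-pass, threshold 8x rms noise. Readout: % change in network-burst spike fraction; loss direction vs DMSO.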

[9] = CCTE_Shafer_MEA_acute_cross_correlation_area: CCTE's Neural Acute Assay for Area of Cross Correlation, Shafer Lab (AID 2284024);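 further: area under pooled inter-electrode spike cross-correlation near zero lag as percent change from own baseline; curves fitted for loss of cross-correlation area so actives lower synchrony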
Method in brief: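 Rat cortical cultures, DIV 13/15, MEA; spikes detected at 8x rms noise (300-5000 Hz band-pass). Compound 0.03-40 uM, ≥3 wells each. Readout: % change in pooled inter-electrode cross-correlation area vs own baseline; DMSO negative control.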

[10] = molecular target: Estrogen receptor (Homo sapiens) (UniProt P03372); test: CCTE_Deisenroth_AIME_96WELL_LUC_Active: CCTE's 96-well Estrogen Receptor Transactivation Assay with AIME metabolic competence (ERTA luciferase; metabolism positive), Deisenroth Lab (AID 2284023; active means hit-call score of the fitted dose curve at least 0.9, where 1 is the maximum)
Method: CCTE_Deisenroth_AIME_96WELL (AIME metabolism assay) is a cell-based, single-readout assay that uses VM7Luc4E2, a human mammary gland/breast cell line, with measurements taken at 24 hour after chemical dosing in a 96-well plate.CCTE_Deisenroth_AIME_96WELL_LUC_Active is one of four assay components measured or calculated from the CCTE_Deisenroth_AIME_96WELL assay. It is designed to make measurements of luciferase induction, a form of inducible reporter, as detected with bioluminescence signals by luciferase-coupled ATP quantitation technology.CCTE_Deisenroth_AIME_96WELL_LUC_Active is a component of the CCTE_Deisenroth_AIME_96WELL assay that measures the effect of retroftting the VM7Luc ERTA assay with the Alginate Immobolization of Metabolic Enzymes (AIME) metabolism method. AIME is optimized to impart phase I hepatic metabolism using phenobarbital/beta-naphthoflavone induced hepatic S9 from male Sprague Dawley rats. Parent chemicals are incubated for 2 hours in the AIME assay prior to transfer to the VM7Luc ERTA assay plate. […] This endpoint evaluates reporter induction in metabolism positive mode. […] This assay endpoint, CCTE_Deisenroth_AIME_96WELL_LUC_Active, was analyzed in the positive analysis fitting direction relative to 17beta-estradiol as the positive control in the ERTA assay. […]

Measured: AC50

Estrogen receptor (Homo sapiens), sequence (P03372 whole entry, looked up): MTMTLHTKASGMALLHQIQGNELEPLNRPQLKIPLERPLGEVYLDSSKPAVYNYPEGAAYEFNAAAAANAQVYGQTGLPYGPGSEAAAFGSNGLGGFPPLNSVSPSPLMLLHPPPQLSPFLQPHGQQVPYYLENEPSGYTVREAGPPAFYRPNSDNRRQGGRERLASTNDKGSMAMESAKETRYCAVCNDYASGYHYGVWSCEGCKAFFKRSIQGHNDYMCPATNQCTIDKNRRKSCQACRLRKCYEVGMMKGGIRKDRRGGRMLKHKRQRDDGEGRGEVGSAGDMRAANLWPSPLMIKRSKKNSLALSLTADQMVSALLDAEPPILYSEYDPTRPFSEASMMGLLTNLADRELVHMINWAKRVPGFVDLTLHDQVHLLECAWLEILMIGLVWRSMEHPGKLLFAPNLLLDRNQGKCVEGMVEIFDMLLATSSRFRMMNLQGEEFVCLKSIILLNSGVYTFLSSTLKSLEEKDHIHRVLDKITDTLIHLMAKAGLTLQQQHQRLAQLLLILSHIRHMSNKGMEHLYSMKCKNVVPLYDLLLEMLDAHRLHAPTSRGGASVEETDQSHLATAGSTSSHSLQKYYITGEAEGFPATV

CC(C)N1C(=O)c2ccccc2NS1(=O)=O
not listed: [10]
inactive: all other assays above

CCOC(=O)C(C)OC(=O)c1cc(Oc2ccc(C(F)(F)F)cc2Cl)ccc1[N+](=O)[O-] (stereo unspecified)
not listed: [10]
inactive: all other assays above

CC1(C)C(C=C(Cl)Cl)C1C(=O)OC(C#N)c1cccc(Oc2ccccc2)c1 (stereo unspecified)
active: [2] 4160 nM | [3] 1570 nM | [7] 622 nM | [8] 1940 nM
inactive: all other assays above

CC(C)=CC1C(C(=O)OCc2coc(Cc3ccccc3)c2)C1(C)C (stereo unspecified)
inactive: [1] | [5] | [8] | [9]
active: [2] 31200 nM | [3] 15000 nM | [4] 20000 nM | [6] 20000 nM | [7] 8620 nM

Cc1nc(N(C)C)nc(OC(=O)N(C)C)c1C
not listed: [10]
inactive: all other assays above

C=C(C)CN(CC)c1c([N+](=O)[O-])cc(C(F)(F)F)cc1[N+](=O)[O-]
not listed: [10]
inactive: all other assays above

CNC(=O)Oc1cccc2ccccc12
not listed: [10]
inactive: all other assays above

COCC(=O)N(c1c(C)cccc1C)C(C)C(=O)OC (stereo unspecified)
not listed: [10]
inactive: all other assays above

CCCN(CC)CC1COC2(CCC(C(C)(C)C)CC2)O1 (stereo unspecified)
not listed: [10]
inactive: all other assays above

Clc1nc(Cl)nc(Nc2ccccc2Cl)n1
not listed: [10]
inactive: all other assays above

Cc1c(COC(=O)[C@@H]2[C@H](/C=C(\Cl)C(F)(F)F)C2(C)C)cccc1-c1ccccc1
active: [3] 756 nM | [6] 931 nM | [8] 225 nM
not listed: [10]
inactive: all other assays above

CC1(C)CCC(=Cc2ccc(Cl)cc2)C1(O)Cn1cncn1 (stereo unspecified)
not listed: [10]
inactive: all other assays above

CC1(C)C(C(=O)OC(C#N)c2cccc(Oc3ccccc3)c2)C1(C)C (stereo unspecified)
active: [1] 440 nM | [2] 309 nM | [3] 1280 nM | [5] 74.9 nM | [7] 120 nM | [8] 1540 nM | [9] 645 nM
inactive: [4] | [6]

COC(=O)N(C(=O)N1CO[C@@]2(C(=O)OC)Cc3cc(Cl)ccc3C2=N1)c1ccc(OC(F)(F)F)cc1
active: [2] 15000 nM | [3] 28900 nM
not listed: [10]
inactive: all other assays above

N#Cc1c[nH]cc1-c1cccc2c1OC(F)(F)O2
active: [1] 20000 nM | [3] 20000 nM | [4] 32400 nM | [6] 20000 nM
not listed: [10]
inactive: all other assays above
